Among all 56,000 sequences or so, about 4,700 (8.4%) were called active. No stated cut-off is given here; in the data, active = GI50 up to about 1.1 µM and inactive = higher. What follows is part of a selection rich in actives, with near analogues and random picks from the rest. Potency and affinity values are given separately.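 Each compound was tested at five concentrations against cells in 96-well plates for 48 hours. Abbreviation: GI50, concentration required for 50% inhibition of growth.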
Tested on: NCI-H460
Test: NCI tumour cell line growth inhibition, 48 h

First: [Bis(aminomethyl)tetramethylenesilane]tetrachloropaltinum(IV), CHEMBL2146189
Second: cis-Bis[[(trimethylsilyl)methyl]amino]tetrachloroplatinum(IV), CHEMBL2146191
The GI50 of the first is 31-fold lower: 314 nM for the first, 9770 nM for the second.

“[Bis(aminomethyl)dimethylsilane]tetrachloroplatinum(IV), CHEMBL2146190” and “[Bis(aminomethyl)ethylmethylsilane]tetrachloroplatinum(IV), CHEMBL2146192” are within 1.5-fold of each other in GI50: 577 nM for the first, 774 nM for the second.

Going from “[Bis(aminomethyl)tetramethylenesilane]dichloropaltinum(II), CHEMBL2146205” to “mu-(1,7-nanodiamine-N,N')bis-(cis-aminedichloroplatimum (II)), CHEMBL2146215”, the GI50 falls from 2640 nM to 1610 nM (1.6-fold).

First: [Bis(aminomethyl)dimethylsilane]dichloroplatinum (II), CHEMBL2146201
Second: [Bis(aminomethyl)pentamethylenesilane]tetrachloropaltinum(IV), CHEMBL2146204
The GI50 of the first is 16-fold higher: 3370 nM for the first, 206 nM for the second.

“[Bis(aminomethyl)pentamethylenesilane]dichloropaltinum(II), CHEMBL2146202” and “[Bis(aminomethyl)diethylsilane]tetrachloroplatinum(IV), CHEMBL2146203” are within 1.5-fold of each other in GI50: 312 nM for the first, 438 nM for the second.

Substance CISPLATIN, CHEMBL11359 has a GI50 of 579 nM.
